Source: PubChem (National Center for Advancing Translational Sciences (NCATS))
The list is not random: actives were taken first. Their share in the collection is about 6.5%.
VACV mCherry inh – inhibitors of vaccinia virus infection (mCherry reporter signal). Vaccinia virus mCherry reporter infection, fluorescence. Potency, µM (series often up to 36.5 µM), for inactives: top-dose activity change, negative = inhibition, actives largely listed as inhibitors. actives 0.63% (n = 310,000); calls by dose curve; tested in A549 cells; note: potency is the fitted concentration of half-maximal effect; nearly all actives have a fitted effect of over 35% in size
FMDV antiviral – foot and mouth disease virus antiviral activity; FMDV antiviral cell-based qHTS; Potency, µM (doses to about 57.9 µM), for the others: top-dose activity change, negative = inhibition, actives largely listed as inhibitors; actives 1.2% (n = 410,000); calls by dose curve; tested in HEK293T cells; note: read-out not given here; potency is the fitted concentration of half-maximal effect; nearly all actives have a fitted effect of over 45% in size
HCMV antiviral – inhibitors of human cytomegalovirus | actives 4.5% (n = 410,000) | AID 1259415 | HFF cells, HCMV-luciferase reporter, 72 h; stronger effect = lower value | activity change, negative = inhibition, % at 57.5 µM; in the data active = activity change below about -60%; inconclusive = no clear call, values can overlap the other calls; inactive = above about -39%
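Steps: HFFs plated, 16 h 37C; compounds added; HCMV-luciferase added to MOI 1 PFU/cell; 72 h 37C; OneGlo reagent, 5 min room temperature; luminescence read, normalized to controls.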
MARV entry inh – blocks Marburg virus binding to or entry into cells; Marburg virus pseudotyped entry inhibition, cell reporter; Potency, µM (series often up to 37.8 µM), for the others: at the highest dose activity change, negative = inhibition, most hits filed as inhibitors; actives 1.8% (n = 300,000); AID 540276; calls by dose curve; tested in HEK293 cells; note: potency is the fitted concentration of half-maximal effect
VACV Venus inh – inhibitors of vaccinia virus (Venus reporter); Vaccinia virus Venus reporter expression, fluorescence; Potency, µM (doses to about 36.5 µM), for the others: top-dose activity change, negative = inhibition, actives largely listed as inhibitors; actives 0.46% (n = 330,000); calls by dose curve; tested in A549 cells; note: potency is the fitted concentration of half-maximal effect; nearly all actives have a fitted effect of over 30% in size
Lassa entry inh – blocks Lassa virus binding to or entry into cells; Lassa virus pseudotype entry inhibition, cell reporter; Potency, µM (doses to about 37.9 µM), for the others: at the highest dose activity change, negative = inhibition, actives largely listed as inhibitors; actives 1.2% (n = 300,000); AID 540256; calls by dose curve; tested in HEK293 cells; note: potency is the fitted concentration of half-maximal effect; nearly all actives have a fitted effect of over 50% in size
Starred values were filed as active, the others as inactive; i = inactive; ? = inconclusive; nt = no result given; + = active, no number; ! = repeats disagree; [ ] = dose if it differs, or a comment. % is set by controls: 0 for no effect and ±100 for the full control effect.

SMILES | VACV mCherry inh | FMDV antiviral | HCMV antiviral | MARV entry inh | VACV Venus inh | Lassa entry inh
O=C(N/N=C/c1ccc([N+](=O)[O-])s1)C(O)c1ccccc1 (stereo not given) | nt | 43.2% | -91.0* | -11.3% | nt | ?
CCc1ccc(Nc2ccc3nonc3c2[N+](=O)[O-])cc1 | -0.6% | -8.8% | 6.5 | -2.1%[46.1 µM] | -0.9% | -1.4%
COc1cc(/C=C2\SC(=O)NC2=O)ccc1Oc1ccc([N+](=O)[O-])cc1[N+](=O)[O-] | -24.3% | -3.4% | -75.1* | 0.7%[46.1 µM] | -5.0% | -25.1%
Cc1cc(C)c2[nH]c(=O)c(CN(CC3CCCO3)C(=S)Nc3ccccc3)cc2c1 (stereo not given) | -10.1% | -8.5% | -10.0 | ? | -6.4% | -5.6%
C[C@@H]1O[C@@H](O[C@H]2C[C@@H](O)[C@]3(CO)[C@@H]4C(CC[C@]3(O)C2)[C@@]2(O)CC[C@H](C3COC(=O)C3)[C@@]2(C)C[C@H]4O)[C@H](O)[C@H](O)[C@H]1O (stereo not given in full) | ? | ? | -99.2* | 0.82µM* | 1.78µM* | nt
CCN(CC)S(=O)(=O)c1ccc(C(=O)Nc2ccc(Cc3ccncc3)cc2)cc1 | i | ? | -86.8* | ? | -23.2% | ?
Cc1cc(C(=O)N/N=C/c2ccc([N+](=O)[O-])s2)c2ccccc2n1 | 10µM* | -16.5% | -70.4* | ? | 28.2µM* | ?
CC(=O)Nc1cccc(NS(=O)(=O)c2c(C)noc2C)c1 | 6.31µM* | -8.7% | -30.0 | 7.9% | ? | 5.9%
Cc1ccccc1N=CC1=C(O)c2ccccc2C1=O | -9.6% | 8.91µM* | 22.5 | 8.91µM* | 3.4% | 10µM*
C/C(=N\NC(=S)NCc1ccccc1)c1ccc(Br)cc1 | -18.1% | -0.8% | 378.1 | 24.2%[46.1 µM] | -12.0% | ?
O=C(NCCCc1nc2ccccc2n1Cc1ccc(Cl)cc1)c1ccco1 | -12.2% | ? | -31.9 | -10.0%[46.1 µM] | -9.8% | 0.0%[46.1 µM]
CCCCCCCCn1c(=O)c(C(=O)OC)c(N)c2ccccc21 | ? | ? | -64.4* | ? | ? | ?
CN(C)CC1CCC/C(=C\c2ccc(OC(=O)/C=C/c3ccccc3)cc2)C1=O (stereo not given) | -15.3% | 39.8µM* | 0.6 | -2.0% | 3.3% | 17.3%
CCOc1ccc(N(CC(=O)Nc2ccc(C)cc2)S(=O)(=O)c2c(C)noc2C)cc1 | i | 0.0% | -34.0 | -4.9% | -10.4% | nt
CC(=O)N1c2ccc(S(=O)(=O)N3CCCCCC3)cc2CC1C(=O)NCc1ccccc1 (stereo not given) | -11.7% | 6.4% | -1.3 | nt | -4.5% | 1.4%[46.1 µM]
N#C[C@@H](c1ccccc1)C1CCN(C(=O)c2ccco2)CC1 | nt | nt | 9.5 | nt | nt | nt
CCc1ccc(N/C(=N/c2nc(C)cc(C)n2)NC(C)=O)cc1 | nt | -9.2% | -60.0* | nt | nt | nt
COc1ccccc1-c1c(C)nn2c(N)c(-c3ccccc3)cnc12 | i | -11.2% | -81.7* | ? | -21.0% | -8.5%[46.1 µM]
CCOc1ccccc1NS(=O)(=O)c1ccc(-c2cnc(C3CC3)o2)cc1 | -30.5%[7.34 µM] | ? | + | nt | -27.2%[7.34 µM] | ?
Cc1ccc(NC(=O)Cc2noc3ccccc23)c(C)c1 | -14.8% | 28.4% | -31.8 | 28.0% | -10.4% | 18.7%
C/C(=N\Oc1cccc(F)n1)c1ccc(Cl)cc1Cl | nt | -18.4% | -34.2 | -5.1% | -14.4% | ?
O=[N+]([O-])c1ccc(-[n+]2ccc3ccccc3c2)c([N+](=O)[O-])c1 | 10µM* | 28.2µM* | 13.2 | nt | ? | nt
CC(C)(C)n1nnnc1C(c1cc2ccccc2o1)N(Cc1ccccc1)Cc1ccccc1 (stereo not given) | ? | ? | -86.8* | nt | -23.0% | nt
OCC(O)C[n+]1cccc(Br)c1 (stereo not given) | 37.6% | nt | nt | nt | -13.0% | nt
COc1ccc2c(c1)CCc1cnc(-n3ncc(C(=O)NCCCN4CCOCC4)c3C)nc1-2 | ? | -3.9% | nt | nt | -20.7% | nt
SMILES | VACV mCherry inh | FMDV antiviral | HCMV antiviral | MARV entry inh | VACV Venus inh | Lassa entry inh
Cc1cccc(Nc2nnc(SCC(=O)NC3CCCc4ccccc43)s2)c1C (stereo not given) | ? | 39.8µM* | -37.4 | ? | ? | ?
Cc1cccc2cc3c(N)c(C(=O)Nc4ccc(N5CCOCC5)cc4)sc3nc12 | i | nt | -18.9 | ? | -11.7% | 13µM*
Cc1ccc(-n2nc(CO)c(C(=O)NCCCc3ccccc3)n2)cc1C | -3.6% | -7.2% | 86.2 | -12.7%[46.1 µM] | -3.2% | 14.2%[46.1 µM]
Cc1nc2sccn2c1-c1csc(NCc2ccccc2)n1 | ? | nt | -71.6* | ? | ? | -28.9%
COc1ccc(C(C(=O)NC2CCCCC2)N(C(=O)CCl)c2ccc(OC)cc2)cc1 (stereo not given) | i | 8.91µM* | nt | -14.5% | -16.8% | -23.7%
Cc1ccc(Cl)cc1N(C)C(=O)Cn1ncc2c([nH]c3ccccc32)c1=O | -9.3%[7.34 µM] | -4.2% | -69.2* | nt | -2.8%[7.34 µM] | nt
COC(=O)c1ccc(Nc2nc(-c3ccccc3Cl)nc3ccccc23)cc1 | -28.9% | ? | 50.0 | nt | -19.2% | ?
Cn1cccc1/C=N/NC(=O)c1sc2ccccc2c1Cl | nt | 36.6% | -102.2* | 15.5% | -23.9% | -21.3%
Cc1ccccc1C(=O)Nc1ccccc1N1CCN(C(=O)c2ccccc2)CC1 | -14.1% | -17.4% | -73.3* | ? | -8.2% | ?
CC(C)=CCC/C(C)=C/CO/N=C1\C[C@@H](O)[C@@H](O)[C@@H]2[C@@H]3C(=O)N(C[C@@H]4CCCO4)C(=O)[C@@H]3CC[C@H]12 | nt | nt | nt | -5.0%[14.2 µM] | nt | nt
CCn1nc(C)cc1C(=O)Sc1cccc(Br)c1 | -1.6%[7.34 µM] | ? | -106.5* | 8.3%[46.1 µM] | -8.9%[7.34 µM] | -26.0%
CCCCc1c(-c2ccccc2OC)ncn1CCc1cccc(F)c1 | -10.5% | ? | -10.3 | nt | -8.2% | nt
Cc1ccc(OCC(=O)Nc2ccc(O)c(-c3nc4ccccc4o3)c2)cc1 | -19.2% | ? | -76.2* | -3.2% | ? | ?
O=C1CCC[C@H]2[C@@H](Cc3ccccc3)[C@H](NCC3CCCCC3)CC[C@]23CCCN13 | nt | nt | 9.0 | nt | nt | nt
CCCS(=O)(=O)c1c(S(=O)(=O)CCC)c2cc(-c3ccncc3)ccn2c1C(=O)OC | -12.7% | 23.2% | 160.2 | 5.62µM* | -12.0% | 0.0%
CCNC(=O)COc1cccc2ccccc12 | nt | 4.0% | -69.3* | -0.1% | nt | 1.5%
NC1=NC[C@H](Cc2ccccc2)N1CCCCC1CCCCC1 | ? | ? | -31.1 | nt | ? | nt
COc1ccc(-c2cnc(C)o2)cc1S(=O)(=O)Nc1ccc(F)cc1F | -12.6% | 97.0% | 17.6 | nt | -5.9% | 5.5%[46.1 µM]
COc1ccc(N2CCN(Cc3nc4ccsc4c(=O)[nH]3)CC2)cc1 | nt | -9.1% | 3.2 | 6.5% | nt | -0.7%
O=C1NC(=O)N(c2ccccc2F)C(=O)/C1=C/c1cn(CC(=O)N2CCOCC2)c2ccccc12 | i | 22.4µM* | 1.9 | -1.0%[46.1 µM] | -12.0% | ?
CC(=O)Nc1ccc(NC(=O)c2nc(SCc3ccccc3F)ncc2Cl)cc1 | 16.8% | nt | nt | nt | -17.7% | nt
O=C1NC(=O)N(CCc2ccc(F)cc2)C(=O)/C1=C\C=C\c1ccccc1 | -7.9% | 10µM* | -32.8 | 9.2%[46.1 µM] | 4.6% | nt
O=S(=O)(c1ccccc1)c1nc(-c2ccc(F)cc2)oc1N1CCCCCC1 | -20.9% | 0.2% | -21.1 | ? | -7.7% | -29.4%[46.1 µM]
CC1=C(C(=O)O)N2C(=O)C(NC(=O)C(N)c3ccccc3)C2SC1 (stereo not given) | -11.6% | 6.1% | nt | nt | -4.9% | nt
CN1CCN(c2ccc(NC(=O)c3ccc(Br)o3)cc2)CC1 | nt | 33.8% | 20.4 | nt | nt | nt
